Records with an inconclusive call do not appear. Entries that show only a call come without a potency. Calls of active or inactive are those of the source. Calls follow the shape of the dose curve; as a rule, active = well fitted activation curve with a large enough effect; inconclusive = small, poorly fitted or top-dose-only effect, or effect the other way; inactive = flat fitted curve, though single readings scatter.
assay: Cellular Toxicity (caspase-3) NIH 3T3 (AID 666); conditions: NIH 3T3 caspase-3 activation, apoptosis/toxicity; series mostly up to 92.2 µM;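 also: caspase signal read after 16 h compound exposure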
Source text: NIH Chemical Genomics Center [NCGC]
NIH Molecular Libraries Screening Centers Network [MLSCN]
National Institutes of Environmental Health Sciences [NIEHS]
National Toxicology Program [NTP]
We have developed a 1536-well cell-based assay for quantitative high throughput screening (qHTS) against a number of cell lines to determine in vitro caspase 3/7 of small molecules. This particular assay uses the NIH 3T3 cell line which is derived from mouse fibroblasts.
NCGC Assay Protocol Summary:
The Caspase-Glo 3/7 assay (Promega) is a homogeneous method to measure caspase-3 and caspase-7 activities in cultured cells. The quantitation of caspase 3/7 activity is based on the cleavage of a peptide-aminoluciferin substrate. After caspase cleaves the substrate the free aminoluciferin is liberated and serves as the substrate of luciferase, which generates the light. The luminescent signal is proportional to amount of caspase 3/7 activity present.
Using the Caspase-Glo 3/7 assay, the amount of caspase 3/7 activity was measured in the NIH 3T3 cell line with complete culture medium following compound treatment for 16 hours. The assay was performed in opaque white 1536-well plates. In the screen, tamoxifen and doxorubicin were used as positive controls. Library compounds were measured for their ability to cause the activation of caspase 3/7 in the cell line, as reflected by an increase in luminescence signal, in a concentration-dependent manner. Data were normalized to the controls for basal activity (DMSO only) and 100% stimulation (100 uM tamoxifen). AC50 values were determined from concentration-response data modeled with the standard Hill equation.
qHTS protocol for caspase 3/7 assay in NIH 3T3 cells
[Step] [Parameter] [Value] [Description]
1. Reagent; 5 uL; 1000 NIH 3T3 cells/well
2. Time; 5 hr; 37 °C incubation
4. Controls; 23 nL; Tamoxifen 0.23 uM to 100 uM & Doxorubicin 7.0 pM to 100 uM
5. Time; 16 hr; 37 °C incubation
6. Reagent; 5 uL; Caspase-Glo 3/7 reagent
7. Time; 20 min; Room Temperature
8. Detection; Luminescence; Viewlux plate reader
Keywords: caspase 3/7, apoptosis, NIH 3T3 cell line, luminescence, NTPHTS, NTPHTS_NCGC, NIEHS, EPA, DSSTox, MLSMR, MLSCN, NIH Roadmap, qHTS, NCGC

Row | SMILES | Potency
1 | CCCCCCCCOC(=O)c1ccccc1C(=O)OCCCCCCCC | inactive
2 | O=[N+]([O-])c1ccc(F)c([N+](=O)[O-])c1 | inactive
3 | S=C=S | inactive
4 | COC1=CC(=O)O[C@@H](/C=C/c2ccccc2)C1 | inactive
5 | ClC(Cl)(Cl)Cl | inactive
6 | Oc1cc(Cl)c(Cl)cc1Cl | inactive
7 | O=C/C=C/c1ccccc1 | inactive
8 | [O]=[Cd] | inactive
9 | C[C@H]1CC[C@@H]2[C@@H](C)[C@H]3[C@H](C[C@H]4[C@@H]5CC=C6CC(O[C@@H]7O[C@H](CO)[C@H](O)[C@H](O[C@@H]8O[C@H](CO)[C@@H](O)[C@H](O)[C@H]8O)[C@H]7O[C@H]7O[C@@H](C)[C@H](O)[C@@H](O)[C@H]7O)CC[C@]6(C)[C@H]5CC[C@]34C)N2C1 (stereo not given in full) | inactive
10 | ClCC1CO1 (stereo not given) | inactive
11 | O=Cc1ccco1 | inactive
12 | O=C(O)C(Cl)(Cl)Cl | inactive
13 | C[C@H]1CCC[C@H](O)CCCCCc2cc(O)cc(O)c2C(=O)O1 | inactive
14 | O=C1CCO1 | inactive
15 | C[C@]12CCC(=O)C[C@@H]1CC[C@@H]1[C@@H]2CC[C@]2(C)[C@@H](O)CC[C@@H]12 | inactive
16 | O=C1C2CC=CCC2C(=O)N1SC(Cl)(Cl)Cl (stereo not given) | inactive
17 | COc1ccc2c(c1OC)C(=O)OC2C1c2cc3c(cc2CCN1C)OCO3 (stereo not given) | inactive
18 | ClC=C(Cl)Cl | inactive
19 | O=CC=O | inactive
20 | [Cl-].[Cl-].[Hg+2] | inactive
21 | Clc1ccccc1Cl | inactive
22 | NNC(N)=O | inactive
23 | CCOC(=O)c1ccccc1C(=O)OCC | inactive
24 | CC(C)(C)c1cc(O)ccc1O | inactive
25 | C=CCN=C=S | inactive
26 | O=[N+]([O-])c1ccccc1 | inactive
27 | CCCCCl | inactive
28 | CC(C)Nc1ccc(Nc2ccccc2)cc1 | inactive
29 | CC(C)CCON=O | inactive
30 | O=C1C=CC(=O)C=C1 | inactive

Reference: PubChem BioAssay (NCATS)
